We go through 22 molecules from PubChem BioAssay (NCATS).

Results filed as inconclusive are left out. Active and inactive are the calls of the source. Calls come from the whole dose curve; as a rule, active = well fitted curve in the direction sought with a large enough effect; inconclusive = small, poorly fitted or top-dose-only effect, or another doubt; inactive = no such curve, though single readings can be large; an effect the other way counts as inactive or inconclusive.
Potency is the fitted concentration of half-maximal effect.

One assay can be described thus: qHTS of pediatric cancer cell lines to identify multiple opportunities for drug repurposing: Primary screen for NB-EBc1 cells (AID 1347095).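 For activity change, negative = cytotoxic: plate controls were DMSO neutral control for no effect and bortezomib for full effect.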 The conditions noted are these: NB-EBc1 neuroblastoma viability, CellTiter-Glo luminescence, 48 h; series mostly up to 46 µM; activity change, negative = cytotoxic: at the top concentration. The procedure, abridged: (§1)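 Following a 5-hour attachment period, cells at 500-1,000/well received compounds and were cultured for 48 hours. CellTiter-Glo was added and luminescence read to estimate viable, metabolically active cells.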
Take `COCC1(CO)C(=O)C2CCN1CC2` (configuration not stated): the Potency was 264 nM (active).
Take `O=S(=O)(CC1CS1)c1ccc(Oc2ccccc2)cc1` (configuration not stated): the Potency was 23500 nM (active).
On to `COc1ccc(CC2NCCc3cc(OC)c(OC)cc32)cc1OC` (configuration not stated), for which the “activity change, negative = cytotoxic” value was 6.55% (inactive).
In the case of `COC1=C[C@@H]2[C@@H]3Cc4ccc(OC)c(O)c4[C@]2(CCN3C)CC1=O`, the Potency is 20900 nM (active).
Regarding `CCN1CCN(C(=O)Cc2ccc(Nc3ncc(F)c(Nc4ccc(C(=O)Nc5ccccc5Cl)cc4)n3)cc2)CC1`, the Potency is 5260 nM (active).
`CC(=O)N(C)c1cccc(-c2ccnc3c(C(=O)c4cccs4)cnn23)c1`: the “activity change, negative = cytotoxic” value is 32.1% (inactive).
As to `CCCN(CCC)c1c([N+](=O)[O-])cc(S(N)(=O)=O)cc1[N+](=O)[O-]`, the Potency is 30600 nM (active).
With `Cc1ccccc1-n1c(Cn2cnc3c(N)ncnc32)nc2cccc(C)c2c1=O`, the Potency is 743 nM (active).
Turning to `CC(=Cc1csc(C)n1)[C@@H]1C[C@H]2O[C@]2(C)CCC[C@H](C)[C@@H](O)[C@@H](C)C(=O)C(C)(C)[C@@H](O)CC(=O)O1`, the Potency was 16.6 nM (active).
On to `CC(C)[C@]12O[C@@H]1[C@@H]1O[C@]13[C@]1(O[C@H]1C[C@@H]1C4=C(CC[C@@]13C)C(=O)OC4)[C@H]2O`, for which the Potency is 1 nM (active).
With `CCc1c(C(=O)C(N)=O)c2c(OCC(=O)O)cccc2n1Cc1ccccc1`, the “activity change, negative = cytotoxic” value is 9.4% (inactive).
On the same count and under the same terms, the same measure for `O=C1CCC[C@@H]2[C@H]3CCCN4CCC[C@@H](CN12)[C@@H]34`: -5.89% (inactive).
With `CC(=O)O[C@@]12CO[C@H]1C[C@H](O)[C@@]1(C)C(=O)[C@H](O)C3=C(C)[C@@H](O)C[C@@](O)([C@@H](OC(=O)c4ccccc4)[C@@H]21)C3(C)C`, the Potency is 2090 nM (active).
Take `CC(=Cc1csc(C)n1)[C@@H]1C[C@H]2O[C@@H]2CCC[C@H](C)[C@@H](O)[C@@H](C)C(=O)C(C)(C)[C@@H](O)CC(=O)O1`: the Potency was 1 nM (active).
The same measure, in the same setting: the same measure for `CCCCCC[C@H]1C(=O)O[C@H](C)[C@H](NC(=O)c2cccc(NC=O)c2O)C(=O)O[C@@H](C)[C@@H]1OC(=O)CC(C)C`: 23.5 nM (active).
`c1cc2ccc3cccc4ccc(c1)c2c34`: the “activity change, negative = cytotoxic” value was -11.8% [at 92.7 µM] (inactive).
For `CC[C@H]1C=CC=CC[C@@H](C)[C@H](O)[C@@](C)(O)C(=O)[C@@H](C)[C@H](O)[C@@H](C)C(=O)[C@@H](C)[C@H](O)[C@@H](C)C=CC(=O)O[C@@H]2[C@@H](C)[C@H](CC1)O[C@]1(CC[C@H](C)[C@H](C[C@@H](C)O)O1)[C@H]2C`, the Potency is 13.2 nM (active).
As for `C[C@H]1CCCC=CC2C[C@H](O)C[C@@H]2[C@H](O)C=CC(=O)O1` (some centres not stated), the Potency was 1 nM (active).

Another assay in a line: qHTS of pediatric cancer cell lines to identify multiple opportunities for drug repurposing: Primary screen for U-2 OS cells (AID 1347096).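 For activity change, negative = cytotoxic: plate controls were DMSO wells for no effect and bortezomib positive control wells for full effect.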 Note: nearly all actives have a fitted effect of over 50% in size. Particulars: U-2 OS viability, CellTiter-Glo luminescence, 48 h; series mostly up to 46 µM; activity change, negative = cytotoxic: at the top concentration. In a few lines: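 Cells (500-1,000/well) rested 5 h, then received compounds for 48 h; metabolically active cells were measured by CellTiter-Glo luminescence. Final concentrations spanned up to 46 µM (MIPE, 11-point) or 0.59 nM-46 µM (NPC, 8-point) in primary screens, 11-point in follow-ups.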
A general note: qHTS replaces the single test concentration by a dilution series.
Take `COc1ccc(CC2NCCc3cc(OC)c(OC)cc32)cc1OC` (configuration not stated): the “activity change, negative = cytotoxic” value is -11.1% (inactive).
Still for that read-out and setting: the same measure for `COC1=C[C@@H]2[C@@H]3Cc4ccc(OC)c(O)c4[C@]2(CCN3C)CC1=O`: -26.9% (inactive).
Turning to `CCN1CCN(C(=O)Cc2ccc(Nc3ncc(F)c(Nc4ccc(C(=O)Nc5ccccc5Cl)cc4)n3)cc2)CC1`, the Potency is 7430 nM (active).
Regarding `CC(=O)N(C)c1cccc(-c2ccnc3c(C(=O)c4cccs4)cnn23)c1`, the “activity change, negative = cytotoxic” value was -3.16% (inactive).
The same measure, in the same setting: the same measure for `O=C(N[C@@H](COc1ccc2[nH]c(=O)[nH]c2c1)c1ccccc1)c1cccn(Cc2ccc(F)c(F)c2)c1=O`: -18.1% (inactive); for `O=[N+]([O-])c1c2ccccc2cc2ccccc12`: 5.23% [at 92.7 µM] (inactive).
In the case of `Cc1ccccc1-n1c(Cn2cnc3c(N)ncnc32)nc2cccc(C)c2c1=O`, the Potency is 14800 nM (active).
For `CC(=Cc1csc(C)n1)[C@@H]1C[C@H]2O[C@]2(C)CCC[C@H](C)[C@@H](O)[C@@H](C)C(=O)C(C)(C)[C@@H](O)CC(=O)O1`, the “activity change, negative = cytotoxic” value was -8.25% (inactive).
For `CC(C)[C@]12O[C@@H]1[C@@H]1O[C@]13[C@]1(O[C@H]1C[C@@H]1C4=C(CC[C@@]13C)C(=O)OC4)[C@H]2O`, the Potency was 1 nM (active).
With `CCc1c(C(=O)C(N)=O)c2c(OCC(=O)O)cccc2n1Cc1ccccc1`, the “activity change, negative = cytotoxic” value is 8.04% (inactive).
Take `O=C1CCC[C@@H]2[C@H]3CCCN4CCC[C@@H](CN12)[C@@H]34`: the “activity change, negative = cytotoxic” value was 7.68% (inactive).
Still for that read-out and setting: the same measure for `CCCCCC[C@H]1C(=O)O[C@H](C)[C@H](NC(=O)c2cccc(NC=O)c2O)C(=O)O[C@@H](C)[C@@H]1OC(=O)CC(C)C`: 18.3% (inactive); for `O=C1C=CC[C@@H]2[C@H]3CCCN4CCC[C@@H](CN12)[C@@H]34`: 15% (inactive).
`c1cc2ccc3cccc4ccc(c1)c2c34`: the “activity change, negative = cytotoxic” value was 8.61% [at 92.7 µM] (inactive).
Regarding `C[C@H]1CCCC=CC2C[C@H](O)C[C@@H]2[C@H](O)C=CC(=O)O1` (some centres not stated), the Potency was 1 nM (active).

The next assay in a line: qHTS of pediatric cancer cell lines to identify multiple opportunities for drug repurposing: Primary screen for Saos-2 cells (AID 1347097). For activity change, negative = cytotoxic: % is set by controls: 0 for no effect and ±100 for the full control effect. Note: nearly all actives have a fitted effect of over 40% in size. Particulars: Saos-2 viability, CellTiter-Glo ATP luminescence, 48 h; series mostly up to 46 µM; activity change, negative = cytotoxic: at the top concentration. In a few lines:
as §1
With `COCC1(CO)C(=O)C2CCN1CC2` (configuration not stated), the Potency is 8330 nM (active).
As to `O=S(=O)(CC1CS1)c1ccc(Oc2ccccc2)cc1` (configuration not stated), the Potency is 18700 nM (active).
Still for that read-out and setting: the value for `CCCCCCCCc1ccc(O)cc1` was 39000 nM (active).
With `COC1=C[C@@H]2[C@@H]3Cc4ccc(OC)c(O)c4[C@]2(CCN3C)CC1=O`, the “activity change, negative = cytotoxic” value is -16.8% (inactive).
For `CCN1CCN(C(=O)Cc2ccc(Nc3ncc(F)c(Nc4ccc(C(=O)Nc5ccccc5Cl)cc4)n3)cc2)CC1`, the Potency was 4690 nM (active).
For the molecule `O=C(N[C@@H](COc1ccc2[nH]c(=O)[nH]c2c1)c1ccccc1)c1cccn(Cc2ccc(F)c(F)c2)c1=O`, the Potency is 18700 nM (active).
As for `CC(=Cc1csc(C)n1)[C@@H]1C[C@H]2O[C@]2(C)CCC[C@H](C)[C@@H](O)[C@@H](C)C(=O)C(C)(C)[C@@H](O)CC(=O)O1`, the Potency is 1 nM (active).
Same read-out and setting: the value for `CC(C)[C@]12O[C@@H]1[C@@H]1O[C@]13[C@]1(O[C@H]1C[C@@H]1C4=C(CC[C@@]13C)C(=O)OC4)[C@H]2O` was 1660 nM (active).
Consider `O=C1CCC[C@@H]2[C@H]3CCCN4CCC[C@@H](CN12)[C@@H]34`, for which the “activity change, negative = cytotoxic” value was -12% (inactive).
As to `CC(=O)O[C@@]12CO[C@H]1C[C@H](O)[C@@]1(C)C(=O)[C@H](O)C3=C(C)[C@@H](O)C[C@@](O)([C@@H](OC(=O)c4ccccc4)[C@@H]21)C3(C)C`, the Potency is 2640 nM (active).
On the same count and under the same terms, the value for `CC(=Cc1csc(C)n1)[C@@H]1C[C@H]2O[C@@H]2CCC[C@H](C)[C@@H](O)[C@@H](C)C(=O)C(C)(C)[C@@H](O)CC(=O)O1` was 1 nM (active).
Still for that read-out and setting: the value for `CCCCCC[C@H]1C(=O)O[C@H](C)[C@H](NC(=O)c2cccc(NC=O)c2O)C(=O)O[C@@H](C)[C@@H]1OC(=O)CC(C)C` was 11800 nM (active).
As for `O=C1C=CC[C@@H]2[C@H]3CCCN4CCC[C@@H](CN12)[C@@H]34`, the “activity change, negative = cytotoxic” value is -1.83% (inactive).
For `C[C@H]1CCCC=CC2C[C@H](O)C[C@@H]2[C@H](O)C=CC(=O)O1` (some centres not stated), the Potency was 3720 nM (active).
